# Data: PubChem BioAssay (Tox21)
# Inconclusive results are not listed. Active and inactive are the calls of the source. Calls come from the whole dose curve; as a rule, active = well fitted cell-killing curve with a large enough effect in the repeat runs; inconclusive = weak or mixed curves, or effect the other way; inactive = flat fitted curve, though single readings scatter.
# Experiment: cAMP Responsive Elements (CRE) small molecule agonists, cell-based qHTS assay: qHTS cell viability counter screen (AID 2060914); note: nearly all actives have a fitted effect of over 50% in size
# Conditions: CRE-bla HEK293T viability, CellTiter-Glo luminescence, 5 h; series mostly up to 92.4 µM; activity change, negative = cytotoxicity: at the top concentration
# Procedure, shortened: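 HEK 293T CRE-bla; DMEM + 10% dialyzed FBS, 25 mM HEPES; 18 h pre-incubation; compound 3 h, 37 °C/5% CO2; CellTiter-Glo added after reporter read; luminescence after 30 min RT.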
# % is set by controls: 0 for no effect and ±100 for the full control effect; potency is the fitted concentration of half-maximal effect.
Compound,Potency,"activity change, negative = cytotoxicity"
CN1[C@@H]2CC[C@H]1CC(OC(=O)C(CO)c1ccccc1)C2 (stereo not given in full),inactive,–
CCCCC(CC)COC(=O)CC#N (stereo not given),–,1.78% (inactive)
CN(C)CCCN1c2ccccc2CCc2ccc(Cl)cc21,inactive,–
CCCC(=O)OC(=O)CCC,–,0.905% (inactive)
COc1cc([N+](=O)[O-])ccc1N,–,-8.77% (inactive)
CCCCCCCCCCCCCCCO,inactive,–
O=C(CCCCCCCCC#CI)Oc1ccccc1,–,1.85% [at 42.5 µM] (inactive)
CCN1CCCC1CN (stereo not given),–,-2.77% [at 42.5 µM] (inactive)
CCC(C)(CCC(C)C)C(=O)[O][Sn]([CH3])([CH3])[O]C(=O)C(C)(CC)CCC(C)C (stereo not given),–,0.38% (inactive)
CCOC(=O)C1=C[C@]2(CC)CCCN3CCc4c(n1c1ccccc41)[C@@H]32,–,-1.48% [at 42.5 µM] (inactive)
NCCc1cnc[nH]1,–,11% [at 42.5 µM] (inactive)
CCCCCCCCCCCCCCCCCCOCC(O)CO (stereo not given),–,-4.01% [at 42.5 µM] (inactive)
Clc1ccc(C(Cn2ccnc2)OCc2c(Cl)cccc2Cl)c(Cl)c1 (stereo not given),–,-1.93% [at 42.5 µM] (inactive)
C[N+](C)(C)CCOC(N)=O,–,1.09% [at 42.5 µM] (inactive)
COc1cc2nc(Cl)nc(N)c2cc1OC,–,11.6% [at 42.5 µM] (inactive)
OCCN1CCN(CCCN2c3ccccc3Sc3ccc(Cl)cc32)CC1,–,0.153% [at 42.5 µM] (inactive)
O=C(O)CSCC(=O)NC1CCSC1=O (stereo not given),–,1.31% [at 42.5 µM] (inactive)
O=c1[nH]cnc2c1ncn2[C@H]1CC[C@@H](CO)O1,inactive,–
Cc1ccccc1S(=O)(=O)O,–,-4.19% (inactive)
CC[C@H](NC(=O)c1cc(F)ccc1NS(=O)(=O)c1cccc2cccnc12)c1ccccc1,–,13.3% (inactive)

Compound,Potency,"activity change, negative = cytotoxicity"
O=C(O)c1ccccc1Nc1cccc(C(F)(F)F)c1,inactive,–
CCCCCCCCCCCCCCOS(=O)(=O)O,–,-19.1% (inactive)
O=C1NC(=O)[C@@H]2CC=CC[C@H]12,–,-16.1% (inactive)
C=CCCCCCCCCCCCC,–,-7.96% (inactive)
CCOc1ccc([N+](=O)[O-])cc1,–,-20.2% (inactive)
O=[N+]([O-])c1ccc(O)cc1C(F)(F)F,–,-15.9% (inactive)
CCC(C)c1ccccc1O (stereo not given),inactive,–
NC(=O)Cc1cccc2ccccc12,–,-0.142% (inactive)
CC(=O)O[C@H]1C[C@@H]2CC[C@@H]3[C@H](CC[C@@]4(C)[C@H]3C[C@H]([N+]3(C)CCCCC3)[C@@H]4OC(C)=O)[C@@]2(C)C[C@@H]1N1CCCCC1,–,12% [at 42.5 µM] (inactive)
C[C@](N)(Cc1ccc(O)c(O)c1)C(=O)O,inactive,–
CC(C)CC(=O)N[C@H](C(=O)N[C@H](C(=O)N[C@@H](CC(C)C)[C@@H](O)CC(=O)N[C@@H](C)C(=O)N[C@@H](CC(C)C)[C@@H](O)CC(=O)O)C(C)C)C(C)C,–,-0.213% [at 42.5 µM] (inactive)
CC12CCC(CC1=O)C2(C)C (stereo not given),–,-18.2% (inactive)
NC1CCN(c2nc3c(cc2F)c(=O)c(C(=O)O)cn3-c2ccc(F)cc2F)C1 (stereo not given),–,2.33% [at 42.5 µM] (inactive)
c1ccc2c(c1)CCCC2C1=NCCN1 (stereo not given),–,7.4% [at 42.5 µM] (inactive)
Nc1ccc(S(N)(=O)=O)cc1,inactive,–
CC[C@@H]([C@H](C)O)n1ncn(-c2ccc(N3CCN(c4ccc(OC[C@@H]5CO[C@@](Cn6cncn6)(c6ccc(F)cc6F)C5)cc4)CC3)cc2)c1=O,26.6 µM (active),–
O=S(=O)(O)c1ccc(N=Nc2c(O)ccc3ccccc23)cc1,–,-23.3% (inactive)
FC(F)OC(Cl)C(F)(F)F (stereo not given),–,-11% (inactive)
CCOc1ncc(F)c(=O)[nH]1,–,-1.93% [at 42.5 µM] (inactive)
O=C(O)COCCN1CCN(C(c2ccccc2)c2ccc(Cl)cc2)CC1 (stereo not given),inactive,–
